MgrA DNA FP – modulators of Staphylococcus aureus MgrA DNA binding. fluorescence polarization. inhibition, % (test concentration not listed). hit rate 0.13% among 84,000; in the data active = inhibition above about 30%, passing the limit was not always enough;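 note: 0% = protein plus DNA without compound and 100% = DNA alone without protein; higher means less MgrA bound to DNA so lower polarization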
Starred values were filed as active, the others as inactive. This is one part of a sample in which hits are shown more often than they occur.

SMILES	MgrA DNA FP
O=[N+]([O-])c1ccc(N2CCCCC2)c2nonc12	16
CC12CCCCC1=NC(c1ccccc1O)N2O (stereo not drawn)	2
CCOC(=O)c1ccc(-n2c(C)cc(C=C3C(=O)N(C)C(=O)N(C)C3=O)c2C)cc1	4
O=C(Nc1ccc(Cl)cc1C(=O)c1ccccc1)c1ccc(Cl)cc1	-3
CC[n+]1c(-c2ccccc2)c2cc(N)ccc2c2ccc(N)cc21	58*
O=[N+]([O-])/C=C/c1ccc([N+](=O)[O-])cc1	-7
CN1C(=O)/C(=C/c2ccc(I)o2)C(=O)NC1=S	98*
Cc1cccc(N2CCN(CC#N)CC2)c1	-1
CCN1C(=O)NC(=O)/C(=C\c2cn(CC(=O)N3CCCCC3C)c3ccccc23)C1=O (stereo not drawn)	15
COC(=O)C1=C(C)OC(N)=C(C#N)C12C(=O)Nc1ccc(C)cc12 (stereo not drawn)	4
COC(=O)C1=CN2C(C=C1)C(C(=O)OC)(C(=O)OC)[C@@H](c1cccnc1)[C@@H]2C#N (stereo partly drawn)	52*
C=CCN1C(=O)/C(=C/c2ccco2)C(=O)NC1=S	38
C=CCOC(=O)C1=C(C)OC(N)=C(C#N)C12C(=O)Nc1ccc(Cl)cc12 (stereo not drawn)	1
N#Cc1cnn(-c2ccc(Cl)cc2)c1N	-4
CCCCn1c(C)c(C(=O)OCC)c2cc(OC(=O)c3cccc([N+](=O)[O-])c3)c3ccccc3c21	-1
